# Assay results from ChEMBL document CHEMBL3433997, “St. Jude Leishmania screening dataset” (2016).
# Biological target: Solute carrier family 2, facilitated glucose transporter member 1 (Homo sapiens) (UniProt P11166)
# Assay: ST_JUDE_LEISH: Cytotoxicity at 2uM final concentration against transgenic Leishmania Mexicana promastigotes LmGLUT1 that are glucose transport deficient and complemented with the human glucose transporter GLUT1. Activity is measured by DNA content using SYBR green in vitro
# Format: functional
# Solute carrier family 2, facilitated glucose transporter member 1 (Homo sapiens), sequence (P11166 whole entry): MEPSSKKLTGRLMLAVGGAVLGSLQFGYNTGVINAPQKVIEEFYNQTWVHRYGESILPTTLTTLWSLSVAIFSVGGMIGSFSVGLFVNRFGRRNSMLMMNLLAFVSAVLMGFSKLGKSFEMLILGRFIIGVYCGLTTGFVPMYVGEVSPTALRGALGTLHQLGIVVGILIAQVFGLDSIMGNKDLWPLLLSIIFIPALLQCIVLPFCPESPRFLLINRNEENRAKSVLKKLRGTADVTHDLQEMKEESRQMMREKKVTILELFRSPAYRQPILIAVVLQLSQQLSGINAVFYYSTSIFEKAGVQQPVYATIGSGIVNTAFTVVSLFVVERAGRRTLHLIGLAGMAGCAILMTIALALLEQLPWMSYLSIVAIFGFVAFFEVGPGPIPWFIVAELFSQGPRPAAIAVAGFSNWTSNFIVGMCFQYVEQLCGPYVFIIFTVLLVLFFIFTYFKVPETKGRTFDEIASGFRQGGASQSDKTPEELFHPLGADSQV
row,Compound,inhibition
1,O=c1cc(NCCCNCc2cc3c(Cl)cccc3s2)[nH]c2ccccc12,-1.61%
2,CCOc1cc(C(=O)Nc2ccc3nc(N(CC)CC)cc(C)c3c2)cc(OCC)c1OCC,-0.12%
3,Oc1ccc2[nH]c(-c3ccc(OC(F)(F)F)cc3)nc2c1CNC1CCCC1,2.65%
4,CCNc1cc(C(=O)N[C@@H](Cc2ccccc2)[C@H](O)CN[C@H](C)c2ccccc2)cc(N2CCCC2=O)c1,4.44%
5,COc1cccc(O)c1CN1CCC2(CCCN(Cc3ccc(F)cc3)C2)C1 (centres undefined),1.04%
6,Cc1cc(N2CCCCC2)nc2ccc(NC(=O)c3cncc(Br)c3)cc12,10.7%
7,CC(CN1CCN(C)CC1)C(=O)Nc1cccc(-c2ccc(-c3nc4ccccc4[nH]3)s2)c1 (centres undefined),-1.1%
8,CC1CN(CC(O)Cn2c3ccc(Br)cc3c3cc(Br)ccc32)CC(C)O1 (centres undefined),2.95%
9,O=C(NCCCCN1CCC(O)(c2ccc3c(c2)OCO3)CC1)c1ccc(NC(=O)c2ccc(Cl)cc2)cc1,-1.5%
10,CCc1cccc(NC(=O)c2ccc(CN3CCCN(CC4CCCCC4)CC3)cc2)c1,10.3%
11,CN(C)CCNC(=O)c1ccc2c(c1)ncn2-c1cc(OCc2ccccc2C(F)(F)F)c(C(N)=O)s1.CN(C)CCNC(=O)c1ccc2ncn(-c3cc(OCc4ccccc4C(F)(F)F)c(C(N)=O)s3)c2c1,2.32%
12,Cc1ccc(NC(=O)N2CCC(n3c(-c4ccccc4)nc4cccnc43)CC2)cc1F,6.53%
13,Nc1nc(N)c2c(n1)CCc1cc(Br)ccc1-2,1.65%
14,CN(C)Cc1ccc2cc(NC(=O)c3ccc(-c4ccc(Cl)cc4)cc3)ccc2c1,-1.97%
